HCMV antiviral = inhibitors of human cytomegalovirus; HFF cells, HCMV-luciferase reporter, 72 h; hits give low values; activity change, negative = inhibition, % at 57.5 µM; 410,000 tested, 4.5% active; AID 1259415; in the data active = activity change below about -60%; inconclusive = no clear call, values can overlap the other calls; inactive = above about -39%
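Inhibition of viral replication was scored as loss of reporter luminescence in HFFs infected with HCMV-luciferase (MOI 1 PFU/cell) for 72 h; compounds tested at 2 doses, normalized to buffer and Salinomycin controls.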
VACV mCherry inh = inhibitors of vaccinia virus infection (mCherry reporter signal) | AID 720579 | Vaccinia virus mCherry reporter infection, fluorescence | 310,000 tested, 0.63% active | Potency, µM (top dose mostly 36.5 µM), without a hit: at the highest dose activity change, negative = inhibition, actives largely listed as inhibitors; calls by dose curve; tested in A549 cells; also: potency is read from the fitted curve at half-maximal effect; nearly all actives have a fitted effect of over 35% in size
VACV Venus inh = inhibitors of vaccinia virus (Venus reporter). Vaccinia virus Venus reporter expression, fluorescence. Potency, µM (doses to about 36.5 µM), for inactives: at the top dose activity change, negative = inhibition, usual class: inhibitors. AID 720580. 330,000 tested, 0.46% active; calls by dose curve; tested in A549 cells; also: potency is read from the fitted curve at half-maximal effect; nearly all actives have a fitted effect of over 30% in size
FMDV antiviral = blocks foot and mouth disease virus; 410,000 tested, 1.2% active; AID 1159524; Potency, µM (highest dose often 57.9 µM), for the others: at the top dose activity change, negative = inhibition, usual class: inhibitors; FMDV antiviral cell-based qHTS; calls by dose curve; tested in HEK293T cells; also: read-out not given here; potency is read from the fitted curve at half-maximal effect; nearly all actives have a fitted effect of over 45% in size
Lassa entry inh = Lassa virus entry inhibition | Lassa virus pseudotype entry inhibition, cell reporter | Potency, µM (titrated, usually from 37.9 µM), for the others: at the top dose activity change, negative = inhibition, hits mostly inhibitors | 300,000 tested, 1.2% active | AID 540256; calls by dose curve; tested in HEK293 cells; also: potency is read from the fitted curve at half-maximal effect; nearly all actives have a fitted effect of over 50% in size
Marburg entry inh = blocks Marburg virus binding to or entry into cells; Potency, µM (series often up to 37.8 µM), without a hit: at the highest dose activity change, negative = inhibition, usual class: inhibitors; Marburg virus pseudotyped entry inhibition, cell reporter; 300,000 tested, 1.8% active; calls by dose curve; tested in HEK293 cells; also: potency is read from the fitted curve at half-maximal effect
* hit, by the source's call; i = inactive; ? = inconclusive; / = no result shown; ! = a repeat was not active; [ ] = dose if it differs, or a comment. This is a sample that favours compounds with a hit; in the whole collection about 6.5% have one here. % is scaled to controls: 0 for no effect and ±100 for the full control effect.

SMILES	HCMV antiviral	VACV mCherry inh	VACV Venus inh	FMDV antiviral	Lassa entry inh	Marburg entry inh
CCCCCCCCC(c1nc2ccccc2[nH]1)N1CCN=C1c1cc2ccccc2[nH]1 (stereo not drawn)	-103*	?	?	-22%	/	/
Fc1ccc(-n2ncc3c(N4CCCCCC4)ncnc32)cc1	-3	-1%	-4%	?	-1%[46.1 µM]	/
C=CCn1c(C(C)NC(=O)CCC)nc2ccccc21 (stereo not drawn)	-62*	2%	8%	/	0%	5%
CCc1ccc(/C=C2/Sc3ccccc3N(CC(=O)NCCCN3CCOCC3)C2=O)cc1	-60*	/	/	-4%	/	/
CC(C)c1nnc(NC(=O)CSc2nc3ccccc3s2)s1	-73*	/	/	19%	-5%	3%
COc1ccc(-c2cc(-c3ccccc3)nc(N)n2)c(O)c1	12	?	?	12%	?	?
Cc1ccc2nccc(/C=C/c3ccc(N(C)C)cc3)c2c1	/	-24%	14%	/	/	/
CC[C@@H](C)[C@H](CN[C@H](CNC)C(C)C)NC[C@@H](C)c1ccc(CC(C)C)cc1	-78*	?	?	?	/	/
CSc1ccccc1NC(=O)CN(C)CC(=O)c1[nH]c(C)c(C(C)=O)c1C	29	-17%	-2%	35µM*	-26%	-1%
CCOC(=O)c1c(NC(=O)CC(C)C)sc(C(C)=O)c1C	-14	/	/	-3%	3%	7%
Cc1ccc2[nH]cc(C(=O)CCl)c2c1	-91*	?	-25%	11µM*	?	?
Cc1ccc(S(=O)(=O)CCC(=O)c2cccc([N+](=O)[O-])c2)cc1	-12	-5%	-22%	25µM*	?	?
Cc1onc(-c2c(F)cccc2Cl)c1C(=O)Nc1nccs1	?	-20%	-14%	-28%	0%[46.1 µM]	?
OCCC1CN(Cc2cc(F)ccc2-n2cccn2)CCN1Cc1ccc(F)cc1 (stereo not drawn)	0	/	/	-27%	/	/
CN(CCCn1cnc2c(OCc3ccccc3)ncnc21)CCc1ccccn1	5	-6%	0%	4%	/	/
CCCCC1(Cc2cccc([N+](=O)[O-])c2)C(=O)N(c2ccccc2)N(c2ccccc2)C1=O	-64*	-10%	-30%	?	?	16µM*
Cc1cc(C)c2sc(N(CCCN(C)C)C(=O)c3ccc(S(=O)(=O)N4CCCc5ccccc54)cc3)nc2c1	-61*	/	/	?	/	/
CN1CCN(CC(C)(C)NS(=O)(=O)c2ccccc2)CC1	-61*	-10%	-2%	-14%	2%	4%
CC(=O)Nc1ccc(SCC(=O)c2cc(C)n(-c3ccccc3)c2C)cc1	-60*	-17%	-9%	14%	-7%	-21%
Cc1ccc(NC(=O)c2ccc([N+](=O)[O-])s2)cc1S(=O)(=O)N1CCOCC1	-94*	?	?	?	?	?
Cc1cc2nc(N3CCCN(Cc4cccn4-c4ncccn4)CC3)nc(C)c2cc1C	/	-18%	12%	-15%	/	/
COCc1ccc(C(=O)N2CCCC(C(=O)c3ccc(SC)cc3)C2)s1 (stereo not drawn)	-87*	-2%	-23%	?	-31%	-12%
O=C(CN1CCC2(CC1)OCCO2)c1ccc2cc[nH]c2c1	-66*	i	-4%	44%	26%[14.3 µM]	?
CCOC(=O)C1CCCN(C(=O)c2cncc(Br)c2)CC1 (stereo not drawn)	77	5%	13%	-10%	/	/
COc1ccc(C(=O)Nc2ccc(C)c(S(=O)(=O)N3CCCCCC3)c2)cc1	-65*	?	?	20µM*	?	?
SMILES	HCMV antiviral	VACV mCherry inh	VACV Venus inh	FMDV antiviral	Lassa entry inh	Marburg entry inh
Cn1cc(C(=O)c2ccccc2)cc1-c1nc2ccccc2n1C	-21	?	-28%	-26%	-15%	?
Cc1cnc(C(=O)NCc2c(C)ncc3c2CCN(C(=O)/C=C/c2cccs2)C3)cn1	/	-14%	-6%	-8%	/	/
C=CCN1C(=O)[C@]2(OCCC=C[C@@H]2C)c2cc(OC)ccc21	/	/	/	/	/	37%[14.2 µM]
CCN(CC)CCCNC(=O)c1ccc2c(c1)N(Cc1c(F)cccc1Cl)C(=O)c1ccccc1S2	-98*	-5%	?	-15%	?	6.3µM*
CC1(C(=O)Nc2ccc3c(c2)OCCO3)CN(S(C)(=O)=O)CC(=O)N1CCc1ccccc1F (stereo not drawn)	13	i	-13%	47%	/	/
CCO[C@@H]1OC(C(=O)Nc2ccccc2)=C[C@H](c2ccc3c(c2)OCO3)[C@H]1CCCO	8	35%	-2%	0%	/	/
Ic1ccc(N2CCN(Cc3c[nH]c4ncccc34)CC2)cc1	?	-15%	?	-27%	?	11µM*
CCO[C@H]1OC(C(=O)N2CCN(Cc3ccccc3)CC2)=C[C@@H](c2coc3ccccc3c2=O)[C@@H]1CCCO	-15	i	-22%	-29%	/	/
COc1ccccc1N1CCN(S(=O)(=O)CCNC(=O)CCc2ccccc2)CC1	-86*	-3%	-20%	?	/	/
CCCCNC(=O)c1ccccc1Cl	-107*	/	/	0%	27%	15%
O=S1(=O)CCOC[C@H](c2ccccc2)N1Cc1ccc(Cl)c(Cl)c1	/	i	-20%	/	/	/
COc1ccc(CNC(=O)c2cc3c(=O)n4ccccc4nc3n(Cc3ccco3)c2=N)cc1	/	/	/	/	/	6%
Cc1ccc(NC(=O)CCN2CCN(C/C=C/c3ccccc3)CC2)cc1	-39	/	?	?	-30%	8.9µM*
COCCNC(=O)C(C)(C)n1cc(NC(=O)COCc2ccccc2)cn1	1	/	/	/	/	/
Cc1cccc(CSC(=N)N)c1	-63*	i	-17%	0%	-26%	?
Cc1cc(C)c(Cn2c3ccccc3c3cnn(CC(=O)NCc4ccccn4)c(=O)c32)c(C)c1	-62*!	-24%	-2%	?	?	?
CCN(C[C@H]1N[C@@](C)(C(=O)OC)[C@H]2C(=O)N(C)C(=O)[C@@H]12)S(=O)(=O)c1ccc(F)cc1	-22	-13%	-10%	-13%	/	/
CC(=O)Nc1ccc(C(=O)Nc2cccc(S(=O)(=O)N(C)c3ccccc3)c2)cc1	0	/	/	?	/	/
CCOc1ccc2c(c1)c(=O)c(C(=O)c1ccc(C)cc1)cn2Cc1ccccc1OC	?	?	?	-25%	-12%[46.1 µM]	?
